The list is not random: actives were taken first. Their share in the collection is about 4.1%.
TRPM1 prom inh – inhibitors of MITF-dependent TRPM1 promoter reporter, primary screen, cell-based, SK-MEL-5, single point, luciferase; SK-MEL-5 TRPM1 promoter luciferase, 24 h; hit rate 0.83% among 330,000; inhibition, % at 12.5 µM;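 active = mean inhibition across replicates of 60% or more, whatever share of single replicates reaches that level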
TWEAK Fn14 block – inhibitors of TWEAK-Fn14 signaling, primary screen, luciferase reporter cells, uHTS | TWEAK-stimulated Fn14 reporter cells, luciferase luminescence, 8 h | inhibition, % at 10 µM | hit rate 2% among 360,000 | AID 1159606, 2016; in the data active = inhibition above about 50%
LMP1 NFkB inh – EBV LMP1-driven NF-kappaB luciferase reporter inhibitors, primary screen, cell-based, luminescence, single point; LMP1-induced NF-kappaB luciferase reporter cells; inhibition, % at 12.5 µM; hit rate 0.69% among 350,000; AID 504558, 2011; in the data active = inhibition above about 41%
Shn3 inh set2 – reduction of Shn3 3'UTR firefly luciferase signal, primary screen, Schnurri-3 inhibitor project, cell-based, Clone20 osteoblasts, set 2; Clone20 osteoblast Shn3 3'UTR firefly luciferase, 24 h; inhibition, % at 12.5 µM; hit rate 0.52% among 360,000; AID 588674, 2011;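 active = mean inhibition of at least 75% with every replicate also reaching 75%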
TROY signal inh – inhibitors of TROY-driven NF-kB signaling, primary screen, Q293 LMP1-TROYcd cells, NF-kB luciferase, uHTS | Q293 LMP1-TROYcd NF-kB luciferase reporter, 4 h | AID 1347056, 2019 | inhibition, % at 10 µM | hit rate 0.98% among 360,000;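 active = compounds whose plate-normalised and pattern-corrected inhibition of the luciferase reporter signal at the single screening dose is 50% or more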
Peg3 prom inh – Peg3 promoter-driven luciferase inhibitors, primary screen, cell-based, HeLa, luciferase luminescence; inhibition, % at 20 µM; AID 588405, 2011; hit rate 1.7% among 360,000; HeLa PEG-Prom luciferase reporter, overnight;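 active = inhibition of at least 50% at 20 µM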
A number is an active result; ! = repeats disagree.

What do the screens show for `O=C(Cc1cccs1)N/N=C\c1ccc([N+](=O)[O-])s1`?
TRPM1 prom inh: inactive; TWEAK Fn14 block: inactive; LMP1 NFkB inh: inactive; Shn3 inh set2: inactive; TROY signal inh: inactive; Peg3 prom inh: inactive

Results for CC/C(=N\Nc1ccccc1[N+](=O)[O-])c1ccc(O)cc1 ?
TRPM1 prom inh: inactive; TWEAK Fn14 block: inactive; LMP1 NFkB inh: inactive; Shn3 inh set2: inactive; TROY signal inh: 53; Peg3 prom inh: inactive

How did COc1ccc(CS(=O)(=O)CC(C)(O)c2ccccc2)cc1 (stereo not drawn) do in these assays?
TRPM1 prom inh: inactive; TWEAK Fn14 block: inactive; LMP1 NFkB inh: inactive; Shn3 inh set2: inactive; TROY signal inh: inactive; Peg3 prom inh: inactive

What do the screens show for `C=C(C)CN(CC)C(=O)CN1C(=O)NC(C)(c2ccc3ccccc3c2)C1=O` (stereo not drawn)?
TRPM1 prom inh: inactive; TWEAK Fn14 block: inactive; LMP1 NFkB inh: inactive; Shn3 inh set2: inactive; TROY signal inh: inactive; Peg3 prom inh: inactive

How did O=C(NC(=S)NNC(=O)c1cnccn1)c1ccc(F)cc1 do in these assays?
TRPM1 prom inh: inactive; TWEAK Fn14 block: inactive; LMP1 NFkB inh: inactive; Shn3 inh set2: inactive; TROY signal inh: inactive; Peg3 prom inh: inactive

How did O=C(/C=C/c1ccccc1)Nc1nc(-c2ccncc2)cs1 do in these assays?
TRPM1 prom inh: inactive; TWEAK Fn14 block: inactive; LMP1 NFkB inh: inactive; Shn3 inh set2: inactive; TROY signal inh: 53; Peg3 prom inh: inactive

What do the screens show for `COc1cc(OC)c(S(=O)(=O)N2CCCCC2)cc1S(=O)(=O)N1CCCCC1`?
TRPM1 prom inh: inactive; TWEAK Fn14 block: 83; LMP1 NFkB inh: inactive; Shn3 inh set2: inactive; Peg3 prom inh: inactive

What do the screens show for `COc1ccc(-n2ncc3c(NCCCN4CCOCC4)ncnc32)cc1`?
TRPM1 prom inh: inactive; TWEAK Fn14 block: 74.3; LMP1 NFkB inh: inactive; Shn3 inh set2: inactive; TROY signal inh: 59.2; Peg3 prom inh: inactive

Results for CCOC(=O)c1c(C)[nH]c(C)c1C(=O)COC(=O)/C=C/c1ccccc1[N+](=O)[O-] ?
TRPM1 prom inh: inactive; TWEAK Fn14 block: inactive; LMP1 NFkB inh: inactive; Shn3 inh set2: inactive; TROY signal inh: inactive; Peg3 prom inh: inactive

How did COc1cc(-c2cc(C(=O)Nc3ccc(O)cc3)c3ccccc3n2)cc(OC)c1OC do in these assays?
TRPM1 prom inh: inactive; TWEAK Fn14 block: inactive; LMP1 NFkB inh: inactive; Shn3 inh set2: inactive; TROY signal inh: inactive; Peg3 prom inh: inactive

How did COc1cccc(C(=O)Nc2nc(-c3ccc(S(=O)(=O)N4CCOCC4)cc3)cs2)c1 do in these assays?
TRPM1 prom inh: inactive; TWEAK Fn14 block: 70; LMP1 NFkB inh: inactive; Shn3 inh set2: inactive; TROY signal inh: 64; Peg3 prom inh: 68

How did CCN1CCN(Cc2ccc(NC(=O)c3cc(NC(=O)c4cc(-c5ccc(OC)cc5)n[nH]4)cc(OC)c3)cc2C(F)(F)F)CC1 do in these assays?
TRPM1 prom inh: 99; TWEAK Fn14 block: inactive; LMP1 NFkB inh: inactive; Shn3 inh set2: inactive; TROY signal inh: inactive; Peg3 prom inh: inactive

Results for C#CCNC(=O)C[C@@H]1C[C@@]2(C(=O)OC)CCCCC=C2N(Cc2ccco2)C1=O ?
TWEAK Fn14 block: inactive; TROY signal inh: inactive

What do the screens show for `COc1ccc(C)cc1Nc1n[n+](-c2ccccc2)c(-c2c(OC)ccc3ccccc23)s1`?
TRPM1 prom inh: 66; TWEAK Fn14 block: 58; LMP1 NFkB inh: 44; Shn3 inh set2: inactive; TROY signal inh: inactive; Peg3 prom inh: 56

How did O=C(Cn1nc(Cc2ccncc2)c2ccccc2c1=O)N1CCN(C(=O)c2ccco2)CC1 do in these assays?
TRPM1 prom inh: inactive; TWEAK Fn14 block: inactive; LMP1 NFkB inh: inactive; Shn3 inh set2: inactive; TROY signal inh: inactive; Peg3 prom inh: inactive

How did O=C1NC(=S)N/C1=C\c1cccnc1 do in these assays?
TRPM1 prom inh: inactive; TWEAK Fn14 block: 50; LMP1 NFkB inh: inactive; Shn3 inh set2: inactive; TROY signal inh: inactive; Peg3 prom inh: inactive

What do the screens show for `O=C(C=Cc1cccc(O)c1)c1ccccc1O`?
TRPM1 prom inh: inactive; TWEAK Fn14 block: 65; LMP1 NFkB inh: inactive; Shn3 inh set2: inactive; TROY signal inh: inactive; Peg3 prom inh: inactive

Results for COC(=O)c1ccc2nc(NC(=O)C(C)(C)C)sc2c1 ?
TRPM1 prom inh: inactive; TWEAK Fn14 block: 96; LMP1 NFkB inh: inactive; Shn3 inh set2: inactive; TROY signal inh: 81; Peg3 prom inh: inactive

Results for Nc1nc(Cl)nc2c1ncn2C1CC(O)C(CO)O1 (stereo not drawn) ?
TRPM1 prom inh: inactive; TWEAK Fn14 block: inactive; LMP1 NFkB inh: inactive; Shn3 inh set2: 90; TROY signal inh: inactive; Peg3 prom inh: inactive

Results for Cc1c2cnn(CC(=O)N3CCOCC3)c(=O)c2c(C)n1Cc1ccc(F)cc1 ?
TWEAK Fn14 block: inactive; Shn3 inh set2: inactive; TROY signal inh: inactive; Peg3 prom inh: inactive

Results for O=C(CNc1ccc2ccccc2c1)NNC1=NCCC1 ?
TRPM1 prom inh: inactive; TWEAK Fn14 block: inactive; LMP1 NFkB inh: inactive; Shn3 inh set2: inactive; TROY signal inh: inactive; Peg3 prom inh: inactive

Results for Cc1nc2ccccn2c1C(=O)NNC(=O)Nc1cccc(C(F)(F)F)c1 ?
TRPM1 prom inh: inactive; TWEAK Fn14 block: inactive; LMP1 NFkB inh: inactive; Shn3 inh set2: inactive; TROY signal inh: inactive; Peg3 prom inh: inactive

How did Cc1ccc(S(=O)(=O)N2CCCC2)cc1C(=O)N1CCN(Cc2ccccc2)CC1 do in these assays?
TRPM1 prom inh: inactive; TWEAK Fn14 block: inactive; LMP1 NFkB inh: inactive; Shn3 inh set2: inactive; TROY signal inh: inactive; Peg3 prom inh: inactive

How did NS(=O)(=O)c1ccc(N/N=C2/CCCc3ccccc32)c([N+](=O)[O-])c1 do in these assays?
TRPM1 prom inh: inactive; TWEAK Fn14 block: inactive; LMP1 NFkB inh: inactive; Shn3 inh set2: inactive; TROY signal inh: inactive; Peg3 prom inh: inactive

How did CCn1cnc2cc(NCc3ccc(C)cc3)ccc21 do in these assays?
TRPM1 prom inh: inactive; TWEAK Fn14 block: inactive; LMP1 NFkB inh: inactive; Shn3 inh set2: inactive; TROY signal inh: inactive; Peg3 prom inh: inactive

What do the screens show for `COc1cc(C)c(/C=C(\C#N)C(=O)Nc2cccc(C)c2)cc1C(C)C`?
TRPM1 prom inh: inactive; TWEAK Fn14 block: 86.3; LMP1 NFkB inh: inactive; Shn3 inh set2: inactive; TROY signal inh: 83.8; Peg3 prom inh: inactive

What do the screens show for `COc1ccccc1NC(=O)Nc1ccc2c(c1)CCC2`?
TRPM1 prom inh: inactive; TWEAK Fn14 block: inactive; LMP1 NFkB inh: inactive; Shn3 inh set2: inactive; TROY signal inh: inactive; Peg3 prom inh: inactive

How did CC1(C)CC(=O)C2=C(C1)N=C1c3ccccc3C(=O)C1C2c1ccc(Cl)cc1 (stereo not drawn) do in these assays?
TRPM1 prom inh: inactive; TWEAK Fn14 block: 66; LMP1 NFkB inh: inactive; Shn3 inh set2: inactive; TROY signal inh: inactive; Peg3 prom inh: 58

How did COC(=O)C1CCN(S(=O)(=O)CCNC(=O)c2ccccc2)CC1 do in these assays?
TWEAK Fn14 block: inactive; LMP1 NFkB inh: inactive; Shn3 inh set2: inactive; TROY signal inh: inactive; Peg3 prom inh: inactive
